In PubChem BioAssay one finds inhibition, activity and activity, % sensitization data, which are given here for 29 compounds.

The term inhibition denotes the drop in the measured response relative to a control, in per cent.

For experiment [1], the target named is PEG-3 (UniProt Q6IN02). Description: Peg3 promoter luciferase inhibitors, potency, dose response, cell-based, HeLa, CREF/GAPDH counter-screen panel (AID 624167). To be noted: CREF/GAPDH counter-screens; HeLa PEG-Prom luciferase reporter, overnight, run 1, dose range 1, at 100 µM (top of the series) unless noted. (In general: A counterscreen serves to expose hits that act by an unwanted route or on another target.)
Chain of PEG-3 (Q6IN02 whole entry, looked up): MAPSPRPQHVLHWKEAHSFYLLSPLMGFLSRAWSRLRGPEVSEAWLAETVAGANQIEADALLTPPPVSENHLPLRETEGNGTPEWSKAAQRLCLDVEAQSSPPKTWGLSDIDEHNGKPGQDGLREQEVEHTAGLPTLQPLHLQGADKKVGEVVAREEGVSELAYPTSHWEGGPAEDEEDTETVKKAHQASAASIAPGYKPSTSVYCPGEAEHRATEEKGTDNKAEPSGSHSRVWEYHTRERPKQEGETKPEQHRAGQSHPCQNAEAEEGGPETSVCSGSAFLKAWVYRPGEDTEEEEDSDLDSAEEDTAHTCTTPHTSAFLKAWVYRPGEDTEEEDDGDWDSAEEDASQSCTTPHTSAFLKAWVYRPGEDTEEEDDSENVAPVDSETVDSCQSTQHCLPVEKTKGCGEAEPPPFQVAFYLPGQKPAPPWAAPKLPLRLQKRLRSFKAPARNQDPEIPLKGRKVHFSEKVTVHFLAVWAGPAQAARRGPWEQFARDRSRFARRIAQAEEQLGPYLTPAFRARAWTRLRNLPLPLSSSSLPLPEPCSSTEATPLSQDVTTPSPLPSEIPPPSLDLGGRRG

Experiment [2] deals with PEG-3 (UniProt Q6IN02). The description is as above. As to conditions: CREF/GAPDH counter-screens; HeLa PEG-Prom luciferase reporter, overnight, run 2, dose range 1, at 100 µM (top of the series) unless noted; in the data active = activity above about 50%; inactive = the rest.
The nature of experiment [3]: inhibitors of PAF-induced NFkB signaling in CF airway cells, dose response, cell-based, uHTS hits, panel, cytotoxicity readout (AID 624344). To be noted: CF bronchial epithelial cells, PAF-induced NFkB reporter inhibition, with PAF, run 1; at 79 µM (top of the series) unless noted.
Experiment in experiment [4]: as above
To be noted: CF bronchial epithelial cells, PAF-induced NFkB reporter inhibition, with PAF, run 2; at 79 µM (top of the series) unless noted.

Experiment [5] has as its system Rat fibroblasts (CREF). Description: Peg3 promoter luciferase inhibitors, potency, dose response, cell-based, HeLa, CREF/GAPDH counter-screen panel (AID 624167). To be noted: CREF/GAPDH counter-screens; run 1, dose range 1, at 100 µM (top of the series).
The subject of experiment [6] is Rat fibroblasts (CREF). The experiment is described as above. As to conditions: CREF/GAPDH counter-screens; run 2, dose range 1, at 100 µM (top of the series).
In experiment [7] the target is Tumor necrosis factor receptor superfamily member 10B (Homo sapiens) (UniProt O14763). Description: caspase-8 TRAIL sensitization, hit retest, confirmation, cell-based, NB7+caspase-8, with/without TRAIL, luminescence panel (AID 651596). As to conditions: NB7 neuroblastoma + caspase-8, TRAIL sensitization, luminescence viability, with TRAIL, mean of runs, at 10 µM, stronger effect = higher value.
Chain of Tumor necrosis factor receptor superfamily member 10B (Homo sapiens) (O14763 whole entry, looked up): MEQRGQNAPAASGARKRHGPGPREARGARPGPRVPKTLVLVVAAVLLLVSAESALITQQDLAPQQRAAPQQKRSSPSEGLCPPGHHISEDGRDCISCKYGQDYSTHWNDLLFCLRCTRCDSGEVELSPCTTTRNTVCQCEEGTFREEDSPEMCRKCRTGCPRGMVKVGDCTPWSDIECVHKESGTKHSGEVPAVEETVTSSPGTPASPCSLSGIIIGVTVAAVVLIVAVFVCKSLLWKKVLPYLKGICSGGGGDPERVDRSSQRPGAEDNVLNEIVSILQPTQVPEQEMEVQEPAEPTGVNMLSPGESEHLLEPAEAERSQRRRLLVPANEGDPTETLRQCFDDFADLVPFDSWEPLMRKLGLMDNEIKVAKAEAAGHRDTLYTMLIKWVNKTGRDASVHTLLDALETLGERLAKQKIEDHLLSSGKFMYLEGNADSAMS

Experiment in experiment [8]: as above
To be noted: NB7 neuroblastoma + caspase-8, without TRAIL, luminescence viability, without TRAIL, mean of runs, at 10 µM.

Experiment [9] deals with Tumor necrosis factor receptor superfamily member 10B (Homo sapiens) (UniProt O14763). The experiment is described as follows: TRAIL sensitizers in caspase-8 expressing neuroblastoma cells, dose response, NB7 cells plus caspase-8, luminescence, panel (AID 652002). To be noted: NB7 neuroblastoma +caspase-8, TRAIL sensitization, luminescence viability, NB7+Caspase-8, with TRAIL, run 1; at 12.5 µM (top of the series).

The target is the same in experiment [10]. The experiment is described as above. To be noted: NB7 neuroblastoma +caspase-8, TRAIL sensitization, luminescence viability, NB7+Caspase-8, with TRAIL, run 2; at 12.5 µM (top of the series).
Experiment in experiment [11]: as above
As to conditions: NB7 neuroblastoma +caspase-8, no TRAIL, compound-alone cytotoxicity counter-screen, luminescence viability, NB7+Caspase-8, run 1; at 12.5 µM (top of the series) unless noted.

Experiment in experiment [12]: as above
As to conditions: NB7 neuroblastoma +caspase-8, no TRAIL, compound-alone cytotoxicity counter-screen, luminescence viability, NB7+Caspase-8, run 2; at 12.5 µM (top of the series) unless noted.

In the case of `Cc1ccc(-n2cc(-c3ccccc3)c3c(N4CCOCC4)ncnc32)cc1`, the inhibition in experiment [1] was 101%; in [2], 102%; in [3], 107%; in experiment [4], 101%.
Take `O=C(CCl)Nc1ccccc1Sc1ccc(Cl)cc1`: the inhibition amounted to 102% in experiment [1], 98.7% in [2], 99.4% in experiment [5] and 100% in experiment [6]. The results for the activity in [7] and in experiment [8] were 99.2% and 99.5%, respectively.
Turning to `CC(/C=C/c1ccccc1)=N/NC(=O)c1cc([N+](=O)[O-])cc([N+](=O)[O-])c1`, the inhibition in [1] turned out to be 94.6%; in experiment [2], 86.3%; in experiment [5], 47.1%. In addition, the figures for the activity in [7] and in experiment [8] were 21.2% and 30.8%, respectively.
With `COCCn1c(C)cc(C(=O)COC(=O)c2ccccc2Br)c1C`, the figures for the inhibition in experiment [1] and in [2] were 95.9% and 94.1%, respectively. Besides, the figures for the activity in [7] and in experiment [8] were 79.5% and 76.5%, respectively.
For `COc1ccc(-c2nc(-c3ccccn3)no2)cc1`, the inhibition stood at 99.7% in experiment [1], 96.8% in experiment [2], 99.9% in [5] and 99.4% in experiment [6]. For the same compound, the activity in [7] stood at 96.7%; in [8] it was 95.7%.
`COc1cc(NC(=O)c2c(F)c(F)c(F)c(F)c2F)c(OC)cc1Cl`: the inhibition in experiment [1] was determined as 99.8%; in experiment [2], 96.5%. The activity in [7] amounted to 85.1%; in experiment [8], 64.5%.
With `CN1CCN(c2ccc(NC(=O)N3CCc4ccccc43)cc2)CC1`, the inhibition was found to be 87.9% in experiment [1] and 92.8% in [2]. Moreover, the activity was 70.6% in [7] and 65.9% in [8].
Take `CN(C)c1ccc(C(C(=O)NCc2ccccc2)N(Cc2ccco2)C(=O)c2snc(C(N)=O)c2N)cc1` (stereo not drawn): the inhibition in [1] was 21.1%; in experiment [2] it was 29.3%; in experiment [3] it was 109%; in [4] it was 104%.
`CN1OC[C@@H]2CN[C@H](c3ccc(-c4cc5ccccc5o4)cc3)C[C@@H]21`: the figures for the inhibition in experiment [1] and in experiment [2] were 98% and 101%, respectively. Further, the activity in experiment [7] stood at 90.1%; in [8], 90.9%.
On to `O=c1c2ccccc2oc2cc(C#CC3(O)CCCCC3)ccc12`, for which the inhibition in experiment [1] and in experiment [2] was 102% in each case. In addition, the activity in [7] was determined as 87.3%; in [8] it was 85.3%.
Take `Cc1cc2sc3ccc(C#CC4(O)CCCCC4)cc3c(=O)c2cc1C`: the inhibition worked out at 84.2% in experiment [1] and 93.8% in experiment [2]. The results for the activity in experiment [7] and in experiment [8] were 91.2% and 90.1%, respectively.
`COc1ccc(C(C(=O)NCC2CCCO2)N(Cc2cccs2)C(=O)c2snc(C(N)=O)c2N)cc1` (stereo not drawn): the inhibition in experiment [1] came out at 47.8%; in experiment [2] it was 28.4%; in experiment [3], 109%; in experiment [4], 101%.
The corresponding values for `O=S(=O)(Nc1cccc2cccnc12)c1ccccc1` are 81.7%, 97.7%, 102% and 109%.
As for `C(=Cc1cnc2ccccc2n1)c1ccc2c(c1)OCO2`, the inhibition in experiment [1] was found to be 94.6%; in experiment [2], 98.4%; in [5], 95.9%; in experiment [6] it was 95.7%. The figures for the activity in [7] and in experiment [8] were 92.9% and 92.6%, respectively.
`O=C1CCCCC1Sc1nnc(-c2ccc3c(c2)OCO3)o1` (stereo not drawn): the inhibition was 98.4% in experiment [1], 95% in experiment [2], 95% in [5] and 94.3% in experiment [6]. Further, the activity was 48.4% in experiment [7] and 35.9% in [8]. Moreover, the activity, % sensitization in [9] is 19.6%; in experiment [10], 16.8%; in experiment [11] it was 29.8%; in experiment [12] it was 21.7%.
Turning to `CCOc1cc(/C=N/N=C(N)N)ccc1OCc1ccc(Cl)cc1`, the values for the inhibition in experiment [1] and in [2] were 99.3% and 98.5%, respectively. The values for the activity in experiment [7] and in [8] were 70% and 96.9%, respectively.
Turning to `C(=N\Nc1nc2ccccc2[nH]1)/c1ccccn1`, the inhibition in experiment [1] turned out to be 93.6%; in experiment [2] it was 101%; in experiment [5], 93.7%; in experiment [6] it was 96.8%. The results for the activity in experiment [7] and in [8] were 92% and 95.6%, respectively.
In the case of `CS(=O)(=O)c1ccc2nc(NC(=O)CCS(=O)(=O)c3ccccc3)sc2c1`, the inhibition is 85% in experiment [1], 92.7% in experiment [2], 98.1% in experiment [3] and 97.7% in experiment [4].
On to `CCCCCCCCCCCCCCCC(O)C[N+](C)(C)CCO` (stereo not drawn), for which the inhibition in experiment [1] is 102%; in experiment [2] it was 98.9%. The activity is 95.8% in [7] and 97.1% in experiment [8].
Turning to `N/C(=N\OC(=O)c1ccccc1)C(Cc1ccccc1)C(=O)NOC(=O)c1ccccc1` (stereo not drawn), the inhibition in [1] was 97.4%; in experiment [2], 99.1%. The results for the activity in experiment [7] and in experiment [8] were 98% and 97.8%, respectively.
On to `CCC1=C(CC2NCCc3ccccc32)CC2c3cc(OC)c(OC)cc3CCN2C1` (stereo not drawn), for which the inhibition in experiment [1] was found to be 97.6%; in [2], 99%; in experiment [3], 115%; in experiment [4] it was 105%.
As for `CCn1c(C)cc(C(=O)COC(=O)c2ccccc2[N+](=O)[O-])c1C`, the inhibition in experiment [1] and in experiment [2] was 99% each time. The activity in [7] is 94.7%; in [8] it was 93.3%.
As for `CCCN(CC(=O)Nc1ccccc1C)C(=O)CCl`, the inhibition in [1] is 101%; in [2] it was 98.7%. The activity came out at 97.8% in [7] and 98.2% in [8].
For `COc1cccc(CN(C)C(=O)C(CCSC)NS(=O)(=O)c2ccc3c(c2)OCCO3)c1OC` (stereo not drawn), the inhibition is 73.9% in experiment [1], 99.1% in experiment [2], 110% in [3] and 106% in experiment [4].
On to `Cc1ccc2sc(N(CCCN(C)C)C(=O)c3ccc(S(=O)(=O)N(C)Cc4ccccc4)cc3)nc2c1C`, for which the inhibition in experiment [1] came to 102%; in experiment [2], 99.1%. The activity was 44% in [7] and 32.9% in experiment [8].
As for `CCCCCCCCCCCCCCC(O)C[N+](C)(CCO)CCO` (stereo not drawn), the inhibition in [1] is 94.8%; in experiment [2] it was 101%; in experiment [3] it was 95.6%; in experiment [4], 96.1%. Also, the activity was determined as 94.9% in experiment [7] and 96.5% in experiment [8].
`Nc1nc(CCl)nc(Nc2cccc3ccccc23)n1`: the inhibition in experiment [1] stood at 102%; in experiment [2] it was 100%. Besides, the activity in experiment [7] amounted to 99.8%; in experiment [8], 98.7%.
`CCc1nccn1C(=O)c1cnn2c(C(F)F)cc(-c3ccc(C)cc3)nc12`: the inhibition in [1] amounted to 99.1%; in [2], 102%; in experiment [3], 102%; in experiment [4], 115%.
Turning to `Cc1cc(C)c2sc(N(CCCN(C)C)C(=O)c3ccc(S(=O)(=O)N4CCCc5ccccc54)cc3)nc2c1`, the inhibition worked out at 97.5% in [1] and 99.2% in experiment [2]. Also, the activity in experiment [7] turned out to be 31.6%; in experiment [8], 32.4%.
